# FBPA Giardia inh: inhibitors of Giardia lamblia fructose-1,6-bisphosphate aldolase. purified Giardia FBPA. A8B2U2. Potency, µM (doses to about 59.6 µM), for the others: at the highest dose activity, negative = inhibition, most hits filed as inhibitors. 0.71% of 290,000 active; also: potency is read from the fitted curve at half-maximal effect; nearly all actives have a fitted effect of over 55% in size
# Target sequence (A8B2U2 whole entry, looked up): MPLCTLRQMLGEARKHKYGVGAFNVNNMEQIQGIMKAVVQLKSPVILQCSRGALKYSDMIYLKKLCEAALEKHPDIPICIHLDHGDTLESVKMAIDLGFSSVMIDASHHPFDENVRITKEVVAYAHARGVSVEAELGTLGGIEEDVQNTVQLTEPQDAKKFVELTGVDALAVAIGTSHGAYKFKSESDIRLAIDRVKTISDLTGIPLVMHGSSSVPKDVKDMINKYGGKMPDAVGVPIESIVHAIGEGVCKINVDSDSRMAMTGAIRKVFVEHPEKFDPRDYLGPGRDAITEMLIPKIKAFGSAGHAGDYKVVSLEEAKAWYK
#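 Giardia FBPA (40 nM reagent) was preincubated 10 min at RT with compound (up to 57.5 uM final), then substrate plus GAPDH/TPI/NAD/arsenate coupling system with diaphorase/resazurin was added; resorufin fluorescence (525/598 nm) was read after 20 min.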
# Pf growth 96h: P. falciparum growth inhibition at 96 hours; P. falciparum luciferase reporter growth, 96 h; Potency, µM (highest dose often 28.7 µM), for inactives: at the highest dose activity change, negative = inhibition, actives largely listed as inhibitors; 6.9% of 320,000 active; AID 504834; also: potency is read from the fitted curve at half-maximal effect
#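 96 h incubation, 37 C, 5% CO2, of luciferase-reporter P. falciparum-infected RBCs (2% hematocrit, 0.05% parasitemia final) with test compounds; endpoint luminescence.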
# Sm TGR inh: inhibitors of Schistosoma mansoni thioredoxin glutathione reductase; 3% of 360,000 active; AID 485364; Q962Y6; Potency, µM (highest dose often 114 µM), for inactives: at the highest dose activity change, negative = inhibition, most hits filed as inhibitors; purified TGR, DTNB reduction, TNB absorbance 405 nm; also: potency is read from the fitted curve at half-maximal effect; nearly all actives have a fitted effect of over 60% in size
#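 TGR 20 nM + NADPH 100 uM (dispensed conc.), cpd preinc 15 min RT; start with NADPH (500 uM addition) then DTNB (15 mM addition). Kinetic TNB absorbance, 405 nm filter. Four-parameter Hill fit across titration.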
# HCMV inh: inhibitors of human cytomegalovirus; HFF cells, HCMV-luciferase reporter, 72 h; hits give low values; activity change, negative = inhibition, % at 57.5 µM; 4.5% of 410,000 active; in the data active = activity change below about -60%; inconclusive = no clear call, values can overlap the other calls; inactive = above about -39%
#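 Luciferase read-out from HCMV-luciferase-infected HFFs (MOI 1 PFU/cell) 72 h post infection at 37C; compounds added after 16 h cell attachment; activity normalized between buffer-only basal and Salinomycin (10uM) inhibitor controls.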
# Pf growth 48h: P. falciparum growth inhibition at 48 hours (one generation); 5.9% of 310,000 active; Potency, µM (top dose mostly 28.7 µM), inactives show top-dose activity change, negative = inhibition, most hits filed as inhibitors; P. falciparum luciferase growth in erythrocytes, 48 h; also: potency is read from the fitted curve at half-maximal effect
#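 First compound was added to culture medium, then infected red cells at 0.1% parasitemia and 2% hematocrit (final). After incubation at 37 C under 5% CO2, luciferase detection reagent was dispensed and light output recorded.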
# Numbers without * were called inactive; ? = inconclusive; / = not tested or not shown; [ ] = another dose, or the depositor's remark. This is a sample that favours compounds with a hit; in the whole collection about 14% have one here. Unless noted, calls follow the shape of the dose curve; as a rule, active = well fitted curve in the direction sought with a large enough effect; inconclusive = small, poorly fitted or top-dose-only effect, or another doubt; inactive = no such curve, though single readings can be large; an effect the other way counts as inactive or inconclusive. % is scaled to controls: 0 for no effect and ±100 for the full control effect.
SMILES,FBPA Giardia inh,Pf growth 96h,Sm TGR inh,HCMV inh,Pf growth 48h
CC(=O)c1ccc(NC(=O)c2ccc(-c3nc(CSc4ccccc4)c(C)o3)cc2)cc1,/,/,?,-76*,/
CNc1nc2cnc(Nc3cccc(OC)c3)cc2n1Cc1ccc(OC)c(OC)c1,/,/,/,24,/
CC(C)(C)c1cc(C(=O)N/N=C/c2ccc(-c3ccccc3[N+](=O)[O-])o2)n[nH]1,/,10µM*,-32%,-34,12µM*
CCC(C)[C@H]1CN=C(N)N1CCCc1cc(OC)c(OC)c(OC)c1 (some centres undefined),5%,13µM*,7%,-25,10µM*
CCN(CC)CCN1C(=O)C(=O)/C(=C(/O)c2ccc(OC(C)C)cc2)C1c1ccncc1 (centres undefined),6%,15µM*,-32%,27,/
O=C(/C=C\c1ccccc1[N+](=O)[O-])Nc1ccccc1,-5%,1%,3%,57,101%
O=c1[nH]c(CN2CCN(c3ccccc3Cl)CC2)nc2ccsc12,1%,?,0%,35,-6%
CCCNc1nc2c(c(=O)n(C)c(=O)n2C)n1Cc1cccc(C)c1,4%,12%[5.75 µM],0%,-62*,?
Cc1ccc(-n2c(SCC(=O)c3c(N)n(C)c(=O)n(C)c3=O)nc3sc4c(c3c2=O)CCCC4)c(C)c1,-7%,0.83µM*,3%,-68*,1.2µM*
O=C(Cc1ccccc1)N1CCc2ccccc21,21%,45%,-1%,-31,/
Cc1cc2nn(-c3ccc(F)cc3)nc2cc1NC(=O)c1cccc2ccccc12,/,/,7%,5,/
CCN(CC)CCN(C)Cc1nc(C(c2ccccc2)c2ccccc2)no1,1%,9.3µM*,3%,17,?
CNCC[C@H](Oc1cccc2ccccc12)c1cccs1,7%,6.7µM*,-26%,-26,13µM*
COC(=O)C1=C(NC(=O)c2cccs2)CCS1,0%,9.3µM*,1%,/,?
CCCCCCN(CCCCCC)C(=O)Cc1c(-c2ccc(Cl)cc2)[nH]c2ccc(Cl)cc12,3%,/,/,/,/
O=C(COc1ccccc1Cl)NC(=S)Nc1ccccc1N1CCCC1,-5%,10%,-12%,5,22%
COc1ccc(-c2cn(Cc3ccc(C(=O)NCc4ccc(C)cc4)cc3)c(C(C)N)n2)cc1 (centres undefined),/,?,1%,9,12µM*
Cc1ccccc1-c1cnc2c(c1)C(=O)N([C@H](C)CO)C[C@@H](C)[C@H](CN(C)C(=O)c1ccncc1)O2,/,/,/,15,/
CCN(CC)CC(O)CN(c1ccccc1)S(=O)(=O)c1ccc2ccccc2c1 (centres undefined),-4%,?,-3%,-67*,/
O=C1c2cccc([N+](=O)[O-])c2C(=O)N1CCO,6%,?,0%,11,13%
Cc1ccc(-c2cc(-c3ccccc3)cc(-c3ccccc3)[n+]2-c2ccc(C(=O)O)cc2)cc1,/,?,0%,-17,?
Nc1c(C(=O)Nc2ccccc2)nnn1Cc1ccc(F)cc1Cl,/,/,-1%,12,/
O=C(O)c1cccc(OS(=O)(=O)c2cc(Br)ccc2Br)c1,/,-20%,-19%,59,-18%
COc1ccc(C(=O)c2ccc(OC)c(Br)c2)cc1Br,-4%,?,10µM*,-19,8%
CCOc1ccc(Nc2ccnc3cc(Cl)ccc23)cc1,-1%,5%,-1%,-62*,-17%
SMILES,FBPA Giardia inh,Pf growth 96h,Sm TGR inh,HCMV inh,Pf growth 48h
COc1ccc(C(=O)c2c3ccccc3[n+]([O-])n2CCC(N)=O)cc1,/,33%,-10%,-9,?
O=C(NCc1ccccn1)c1cc(-c2ccc(-c3ccccc3)cc2)nc2ccccc12,0%,?,-8%,-94*,?
CCC(C)N(C(=O)c1csnn1)C(C(=O)NC1CCCC1)c1c(F)cccc1Cl (centres undefined),9%,30%,-13%,-12,1%
C[C@H](NC(=O)C1CCN(C(=O)[C@H](Cc2ccccc2)NC(=O)OC(C)(C)C)CC1)C(=O)O,6%,14%,7%,41,-13%[0.00184 µM]
COc1ccc(S(=O)(=O)Nc2ccc(Cc3ccncc3)cc2)cc1OC,-3%,-20%,-5%,-65*,-3%
CCOC(=O)C1=NNC(C(=O)c2ccc(Cl)cc2)C1c1ccc(OC)cc1 (centres undefined),-7%,13µM*,-1%,-32,?
CCOC(=O)N1CCN(C(=O)CSc2ccc(-c3ccccc3OC)nn2)CC1,4%,4.7µM*,90%,16,?
Cc1ccc(S(=O)(=O)N(CC(=O)N2CCc3ccccc3C2)c2ccc(Cl)c(Cl)c2)cc1,-1%,?,-5%,2,10µM*
COC(=O)[C@]12CCCCC=C1N(Cc1ccco1)C(=O)[C@H](CC(=O)NCc1ccccc1)C2,/,/,/,14,/
Cc1ccc(OCCOC(=O)c2cccc(S(=O)(=O)N3CC(C)OC(C)C3)c2)cc1 (centres undefined),/,?,1%,-8,13µM*
Cc1ccc(C(C)C)c(OCCSc2nc3ccccc3n2CC(O)CO)c1 (centres undefined),/,/,4%,-14,/
COc1cc(CNn2c(C)n[nH]c2=S)cc(Cl)c1OCC(=O)NC(C)(C)C,9%,?,-4%,-13,?
COc1ccc(CC(=O)N(CCC2=CCCCC2)c2c(N)n(Cc3ccccc3)c(=O)[nH]c2=O)cc1,/,/,/,-40,/
COc1ccc(CCNC(=S)Nc2cccc3ccccc23)cc1,-3%,45%,-3%,-26,-25%
Cc1cccc(OCCC(=O)Nc2ccc(Cl)cc2F)c1,-1%,-86%,-4%,-5,11%
O=[N+]([O-])c1ccc(N(CCO)CCO)c2c1no[n+]2[O-],/,/,/,-99*,/
O=c1c2ccccc2nc(-c2ccco2)n1-c1nc2ccccc2s1,-5%,1µM*,-13%,-8,0%
O=C(NCCCN1CCCC1=O)c1cccc(C(F)(F)F)c1,-3%,8.3µM*,?,32,3%
Cc1ccc(S(=O)(=O)Nc2nc(C)c(C(=O)NNS(=O)(=O)c3cc(C)ccc3C)s2)cc1,/,-6%,-15%,-26,-19%

# Bioassay records (PubChem BioAssay)
